# Screening results (PubChem BioAssay)
# The list is a sample of the results.
# aSyn 5UTR act: Activators working through SNCA 5'UTR binding (MLPCN); alpha-synuclein 5'UTR reporter, activators screen; activity score, % (tested at 7.5 µM), hits read low; 7.1% of 300,000 active; AID 1814; in the data active = activity score below about -60%
# The depositor's hits bear a star.
SMILES,aSyn 5UTR act
CC(=O)Nc1cccc(Oc2nc(-c3ccccn3)nc3ccccc23)c1,-128.6*
COc1ccccc1C(=O)Oc1ccccc1C(=O)Nc1ccccc1,-162.9*
C/C(=N\NC(=O)COc1ccccc1[N+](=O)[O-])c1cccs1,-146.2*
O=C(c1cccs1)c1no[n+]([O-])c1C(=O)c1cccs1,63.1
O=C(Nc1ccc(Nc2ccccc2)cc1)c1ccco1,-150.2*
Cc1nc(Nc2nc3c(c(=O)[nH]2)CCC3)nc2ccccc12,125.6
CN(C)c1ccc(/C=C/c2cccc[n+]2[O-])cc1,-100.7*
COc1ccc(C(=O)Nc2nccs2)cc1,-119.9*
Cc1noc(C)c1-c1nnc(-c2ccc(C(F)(F)F)cc2)o1,-65.6*
CC(C)(C)c1ccc(NC(=O)CC2(C(F)(F)F)OCCO2)cc1,-111.8*
CCOC(=O)c1sc(-c2ccccc2)cc1N,-116.3*
Cc1ccc(SSc2cc(C)ccc2N)c(N)c1,-202.9*
O=C(/C=C/c1ccc(-c2ccccc2[N+](=O)[O-])o1)c1ccco1,-135.9*
COC(=O)C1C(=O)c2c([nH]c(C(=O)OC3CCCCCC3)c2C)CC1C (configuration not stated),-115.3*
C/C(=N\Nc1ccc(F)cc1F)c1ccc(N2CCOCC2)cc1,-95.7*
Oc1ccc(NC(=S)N=Nc2c(O)[nH]c3ccccc23)cc1,-130.7*
CC(=O)Nc1ccc(S(=O)(=O)c2ccc([N+](=O)[O-])cc2)cc1,-72.2*
CN(C)c1ccc(/C=N/n2ncc3ccccc32)cc1,-290.0*
Cc1cc(OCc2cc(C(=O)N(C)Cc3ccccn3)no2)cc(C)c1Cl,-76.9*
CCc1ccc(N=c2c([N+](=O)[O-])nn(-c3ccccc3)n2O)cc1,-88.2*
COc1ccc(NC(=O)c2cccc(OS(=O)(=O)N(C)C)c2)cc1,-115.6*
O=C(Nc1ncc(Cc2cccc(Cl)c2Cl)s1)C1CCCO1 (configuration not stated),-128.3*
O=C(c1ccc(S(=O)(=O)c2ccccc2Cl)c([N+](=O)[O-])c1)N1CCCCCC1,-97.9*
CN(C)C(=O)COc1ccc2cc(-c3ccccc3)c(=O)oc2c1,-91.1*
Cc1ccc(NC(=O)Nc2nnc(-c3ccccc3F)s2)cc1,-84.5*
SMILES,aSyn 5UTR act
CS(=O)(=O)c1nc(S(=O)(=O)c2ccc(Cl)cc2)c(N2CCC3(CC2)OCCO3)s1,-156.1*
c1cncc(-c2noc(C34CC5CC(CC(C5)C3)C4)n2)c1,-86.9*
CCC(=O)Nc1cccc(NC(=S)NC(=O)c2ccc(Cl)cc2)c1,-150.9*
O=C(NCC1CCCO1)C(=O)c1c[nH]c2ccccc12 (configuration not stated),-72.9*
Cn1c(N)c(C(=O)Nc2cccc(Cl)c2)c(=O)n(C)c1=O,-76.3*
Cc1cccc(NC(=O)C2COc3ccccc3O2)c1 (configuration not stated),-114.8*
Cc1nn(-c2ccccc2)c(Cl)c1/C=C/C(=O)c1ccccc1,-106.6*
CC(=O)Nc1nc(-c2ccc3c(c2)CCO3)cs1,-124.6*
Cc1sc2ncnc(N/N=C/c3ccccc3O)c2c1C,105.8
Cc1nc(SC(C)C(=O)NCC2CCCO2)c2cc(-c3ccccc3)sc2n1 (configuration not stated),-107.4*
CCN(C(=O)c1cccs1)c1nc(-c2ccc(OC)cc2)cs1,-130.5*
Brc1ccccc1OCCCCn1cnc2ccccc21,-138.1*
CN(C)C(=O)CCCc1nc(-c2ccc(Cl)cc2)no1,-110.6*
Cc1ccc(S(=O)(=O)/N=C2/C=C(C3C(=O)CC(C)(C)CC3=O)C(=O)c3ccccc32)cc1,-179.9*
O=C(Nc1cccc2cccnc12)c1ccc(Cl)cc1,-75.5*
O=C(CCSc1ccc(Cl)cc1)N1CCOCC1,-68.7*
CCOC(=O)c1ccc(Nc2cc(C)nc(-c3ccccc3)n2)cc1,-213.4*
Cc1ccc(N/N=C2\CCS(=O)(=O)c3sccc32)cc1,-89.5*
O=C(Nc1ccccn1)c1onc2c1CCCC2,96.4
CCOc1ccc(-c2cc(CCCC(=O)NCc3ccco3)no2)cc1,72.8
Cc1cc(N2CCN(c3ccccc3F)CC2)nc2cc(O)ccc12,-63.7*
O=C(NC1CCCC1)c1ccc(CSCc2ccccc2F)o1,-62.6*
O=C(NC1CCC(O)CC1)c1ccc(-c2ccc(Cl)cc2)o1 (configuration not stated),-111.5*
Oc1ccc(Cl)cc1-c1cc(-c2ccccc2)n[nH]1,-99.2*
COc1cc(/C=N/OCC(=O)NC2CCCCC2C)ccc1OCc1ccc(Cl)cc1 (configuration not stated),-98.3*
SMILES,aSyn 5UTR act
Cc1cc(NC(=O)CSc2ccc(-c3ccc(Br)cc3)nn2)no1,-67.2*
CC(=O)Nc1ccc(N2N=C(C)C(N=Nc3ccccc3)C2=O)cc1 (configuration not stated),-98.5*
O=C(N/N=C/c1cn(-c2ccccc2)nc1-c1cccs1)c1ccc(Cl)cc1,-65.8*
Cc1ccccc1C(=O)NC(C(=O)Nc1nc2c(s1)CCCC2)C(C)C (configuration not stated),-66.0*
CCCc1cc(=O)n2[nH]c(-c3ccc(Cl)cc3)cc2n1,-141.0*
Cc1c(C(=O)Nc2ccccn2)sc2nc3n(c(=O)c12)CCC3,-86.4*
COc1cccc(C(=O)Nc2cccc(SC)c2)c1,-156.0*
Cn1c(=O)[nH]c(=O)c2c1nc(Br)n2Cc1cccc(Br)c1,-70.1*
CC1CCC/C(=N/Nc2nc3ccccc3s2)C1 (configuration not stated),-133.7*
CCCCN(C)C(=O)c1cc2cc3cc(OC)ccc3nc2o1,-121.1*
Cc1ccc2c(c1)C(=O)CC(c1ccc3c(c1)OCCO3)O2 (configuration not stated),-96.3*
O=C(Nc1ccccc1)C1Cc2ccccc2CN1C(=O)c1ccco1 (configuration not stated),-114.0*
Cc1ccsc1CN(C)C(=O)C1CCC(=O)N(CCc2cccc(F)c2)C1 (configuration not stated),-90.9*
COc1ccc(S(=O)(=O)N2c3ccc(F)cc3CCC2C)cc1 (configuration not stated),112.2
Cc1ccc2nc(N3C(=O)C(O)=C(C(=O)c4ccco4)C3c3cccs3)sc2c1 (configuration not stated),-186.9*
N#C/C(=C/c1ccccc1[N+](=O)[O-])c1nc(C2CC2)cs1,-301.0*
Cc1cccc(NC(=O)c2cccc(NC(=O)Cc3cccs3)c2)c1,-88.1*
O=C(N/N=C/c1ccc([N+](=O)[O-])cc1)c1[nH]ncc1Br,-68.0*
CCN(c1ccccc1)S(=O)(=O)c1ccc(C(=O)Nc2ccccn2)cc1,-76.3*
O=C(NC(=S)Nc1ccc(Br)cn1)c1cccs1,-172.5*
CCOc1cc2nc(-c3ccc(OC)c(OC)c3)nc(NCCCN3CCOCC3)c2cc1OC,-64.8*
Cc1ccc(-n2nc3ccc(N)cc3n2)c(C)c1,65.9
COc1ccc(NC(=S)NNC(=O)c2cccs2)cc1,-80.6*
Cc1ccc(C2NNC(=O)C2NC(=O)c2ccccc2)cc1 (configuration not stated),-111.1*
Cc1cccc(/C(N)=N/OC(=O)Cc2cccs2)c1,-140.8*
SMILES,aSyn 5UTR act
CN1CCc2c(sc3c2C(=O)NC(c2cccs2)N3)C1 (configuration not stated),-102.8*
CN(C)c1ccc(-c2nnc(-c3ccc(S(=O)(=O)C(F)F)cc3)o2)cc1,-62.8*
O=C(COc1ccccc1[N+](=O)[O-])N/N=C/C=C/c1ccco1,-73.2*
Cn1cccc1C(=O)C(=O)Nc1ccccc1,-112.2*
CCOC(=O)C1(Cc2cccc(OC)c2)CCCN(C(=O)c2ccc(OC)o2)C1 (configuration not stated),-125.8*
C=C1CCC2[C@](C)(CO)[C@H](O)CC[C@@]2(C)[C@@H]1C/C=C1\C(=O)OC[C@H]1O (some centres not stated),-151.1*
COc1cc(OC)cc(C(=O)Nc2ccc(C(=O)c3ccncc3)cc2)c1,-71.9*
CC(=O)c1cccc(OCc2cc(C(=O)N(C)Cc3cnccn3)no2)c1,-85.4*
O=c1c(-c2ccc(O)cc2)coc2cc(OC3OC(CO)C(O)C(O)C3O)cc(O)c12 (configuration not stated),-82.9*
Cc1ccc2nc(-c3ccc(SCC(=O)Nc4ccc5c(c4)OCCO5)nc3)[nH]c2c1,-327.5*
COc1cc2cc(-c3ccc(OC)c(OC)c3C)nc(N)c2cc1OC,95.5
O=C(Nc1ccc2c(c1)OCO2)N1CCN(c2ccccc2Cl)CC1,-187.4*
